In all, about 16,000 sequences were measured (“e-score”: median about -0.044, highest 2% from about 0.38 on). The entries come from a sample that favours the highest values as a whole.

The target in this test is T1, GST-NbGlk1(82-244) (Nicotiana benthamiana).
T1 chain: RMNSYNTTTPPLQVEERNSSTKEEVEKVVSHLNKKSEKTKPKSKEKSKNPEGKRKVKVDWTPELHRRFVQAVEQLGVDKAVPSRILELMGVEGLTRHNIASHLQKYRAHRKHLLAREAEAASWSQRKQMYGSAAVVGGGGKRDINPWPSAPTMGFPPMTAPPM
Description: protein-binding microarray; NbGlk1 is a Golden2-like transcription factor of Nicotiana benthamiana; high values mean tight binding. The settings on record: protein: recombinant; tags: GST (pTH6838); dsDNA, one strand shown.
Regarding CAAGAATC, the binding signal stood at 0.3851 ± 0.0038 E-score.

In the case of ATTTTAGA, the binding signal was 0.221 ± 0.0235 E-score.

On to AGAATCAC, for which the binding signal came out at 0.373 ± 0.0542 E-score.

With AGCAAGAT, the binding signal stood at 0.309 ± 0.0213 E-score.

Consider ATTTTCCA, for which the binding signal was 0.294 ± 0.00656 E-score.

On to AACGTATA, for which the binding signal turned out to be 0.225 ± 0.0359 E-score.

For the sequence ATCGTCTA, the binding signal was 0.208 ± 0.048 E-score.

Consider ATCAGATA, for which the binding signal was 0.311 ± 0.0291 E-score.

With AAGATCCA, the binding signal turned out to be 0.24 ± 0.0941 E-score.

Turning to AGAATCCA, the binding signal came out at 0.456 ± 0.0261 E-score.

As to AAAATCAT, the binding signal came to 0.302 ± 0.0817 E-score.

Consider AGATCCAG, for which the binding signal was determined as 0.261 ± 0.0749 E-score.

Take AGATCGCG: the binding signal worked out at 0.464 ± 0.00467 E-score.

For the sequence AATCCTAA, the binding signal was 0.395 ± 0.0218 E-score.

ATCTTAAA: the binding signal was determined as 0.272 ± 0.0208 E-score.

Take AGGATCGC: the binding signal amounted to 0.357 ± 0.0151 E-score.

In the case of ATTGCCCC, the binding signal stood at 0.205 ± 0.0299 E-score.

In the case of AATCAGTA, the binding signal was determined as 0.268 ± 0.0701 E-score.

On to AATCCTCC, for which the binding signal came to 0.375 ± 0.00794 E-score.

As for AATCACAA, the binding signal came to 0.346 ± 0.0519 E-score.

Take AGTGATAT: the binding signal came to 0.298 ± 0.0207 E-score.

With CAAGATCC, the binding signal came out at 0.33 ± 0.0132 E-score.

With AAAATCTA, the binding signal worked out at 0.4582 ± 0.0038 E-score.

For ATTGCGCG, the binding signal is 0.378 ± 0.00773 E-score.

In the case of CAAGATTA, the binding signal was 0.314 ± 0.00322 E-score.

As to ATATCTAC, the binding signal amounted to 0.392 ± 0.0225 E-score.

With AGTGGATA, the binding signal worked out at 0.257 ± 0.0756 E-score.

On to AATGGATA, for which the binding signal is 0.3 ± 0.0974 E-score.

As for ATTTTTTG, the binding signal was 0.315 ± 0.021 E-score.

Regarding ATTCCCCA, the binding signal worked out at 0.256 ± 0.075 E-score.

AAGAATCT: the binding signal came out at 0.449 ± 0.0147 E-score.

As to ATCTTAAT, the binding signal came out at 0.321 ± 0.00718 E-score.

For CAAATCGA, the binding signal is 0.28 ± 0.0483 E-score.

For the sequence AAGTAGAT, the binding signal is 0.216 ± 0.0697 E-score.

Consider CACATATC, for which the binding signal was found to be 0.207 ± 0.0307 E-score.

As to CAGATATC, the binding signal worked out at 0.4684 ± 0.00421 E-score.

Take AAAGATTA: the binding signal stood at 0.318 ± 0.0346 E-score.

For ATCCCCAA, the binding signal is 0.276 ± 0.0488 E-score.

Regarding ATTATTCC, the binding signal amounted to 0.252 ± 0.0429 E-score.

Consider AAATCGAT, for which the binding signal turned out to be 0.336 ± 0.0651 E-score.

Consider AATCGATC, for which the binding signal came to 0.26 ± 0.0524 E-score.

Turning to AGAATATC, the binding signal was found to be 0.4346 ± 0.00342 E-score.

Take ATATCCAA: the binding signal is 0.407 ± 0.00723 E-score.

In the case of CAAATCTG, the binding signal came out at 0.43 ± 0.00733 E-score.

Take AAATACGT: the binding signal came to 0.267 ± 0.0537 E-score.

Regarding AAATCTCA, the binding signal turned out to be 0.444 ± 0.0165 E-score.

As for AATCTCCT, the binding signal was found to be 0.4008 ± 0.00273 E-score.

With ATTCCTAG, the binding signal stood at 0.202 ± 0.0268 E-score.

CAAGATTC: the binding signal is 0.406 ± 0.00476 E-score.

ATCGTGTA: the binding signal stood at 0.262 ± 0.115 E-score.

AAATCGTG: the binding signal turned out to be 0.365 ± 0.0286 E-score.

For the sequence AAGAAAAT, the binding signal was 0.34 ± 0.023 E-score.

For the sequence AAAAAATT, the binding signal is 0.204 ± 0.0566 E-score.

Take AATCAGCG: the binding signal amounted to 0.312 ± 0.0496 E-score.

For ATCTCGCA, the binding signal came out at 0.324 ± 0.0204 E-score.

For the sequence AAACGGAT, the binding signal came to 0.245 ± 0.00295 E-score.

Take ATGGATTA: the binding signal is 0.326 ± 0.0123 E-score.

AAATCTAT: the binding signal amounted to 0.419 ± 0.0237 E-score.

On to ATCCCCGC, for which the binding signal was determined as 0.2 ± 0.0376 E-score.

AAGGAAAT: the binding signal amounted to 0.3484 ± 0.000416 E-score.

With AGGATCCT, the binding signal was determined as 0.307 ± 0.0236 E-score.

For the sequence ATTTTCTC, the binding signal was found to be 0.316 ± 0.054 E-score.

For the sequence ATCTATGG, the binding signal came out at 0.205 ± 0.011 E-score.

On to ATCATATC, for which the binding signal came to 0.329 ± 0.0297 E-score.

Consider ACCAAGAT, for which the binding signal stood at 0.289 ± 0.0649 E-score.

Turning to AATCGCAG, the binding signal is 0.224 ± 0.0787 E-score.

For the sequence ATCTAAAA, the binding signal is 0.244 ± 0.06 E-score.

For ATCCCGTA, the binding signal turned out to be 0.31 ± 0.0475 E-score.

Turning to AAGGATCT, the binding signal came out at 0.335 ± 0.00404 E-score.

For ACAAAATA, the binding signal came out at 0.293 ± 0.102 E-score.

AATTTTGG: the binding signal worked out at 0.25 ± 0.0182 E-score.

In the case of ACTAAGAT, the binding signal came out at 0.231 ± 0.0287 E-score.

Consider ATCCGGGG, for which the binding signal worked out at 0.279 ± 0.0126 E-score.

Take ATAGATCC: the binding signal turned out to be 0.21 ± 0.00109 E-score.

For the sequence AATCTTTG, the binding signal amounted to 0.378 ± 0.0158 E-score.

Regarding AGATTGCG, the binding signal is 0.4943 ± 0.000727 E-score.

As for AGATACGG, the binding signal turned out to be 0.372 ± 0.019 E-score.

As to ATCCGCTA, the binding signal was found to be 0.353 ± 0.0323 E-score.

With ATCTGATG, the binding signal was 0.241 ± 0.0502 E-score.

In the case of ATTACATA, the binding signal worked out at 0.267 ± 0.0926 E-score.

For the sequence AGTGTAAT, the binding signal amounted to 0.362 ± 0.0129 E-score.

With AGAGATCC, the binding signal was 0.346 ± 0.0193 E-score.

AATCGCTG: the binding signal came to 0.234 ± 0.00581 E-score.

Regarding AATCTATG, the binding signal turned out to be 0.38 ± 0.0331 E-score.

AGATCGTG: the binding signal amounted to 0.339 ± 0.0193 E-score.

Consider AAATATCG, for which the binding signal was found to be 0.375 ± 0.0121 E-score.

On to CAATCTAA, for which the binding signal came out at 0.351 ± 0.0122 E-score.

Turning to AATCGTAT, the binding signal is 0.339 ± 0.0131 E-score.

Consider ATATTATA, for which the binding signal was found to be 0.279 ± 0.00302 E-score.

With ACATATCA, the binding signal is 0.216 ± 0.0561 E-score.

For AAATCGGC, the binding signal was found to be 0.302 ± 0.0126 E-score.

In the case of ACAATATC, the binding signal turned out to be 0.3871 ± 0.00293 E-score.

For the sequence ATATCGTA, the binding signal came to 0.364 ± 0.049 E-score.

For ATCCTGGC, the binding signal was found to be 0.244 ± 0.119 E-score.

Take AAATATGA: the binding signal turned out to be 0.226 ± 0.0549 E-score.

As to ATATTCGC, the binding signal came out at 0.321 ± 0.0229 E-score.

For AATCCAGA, the binding signal is 0.349 ± 0.0199 E-score.

Regarding AAGAATCA, the binding signal stood at 0.3254 ± 0.00141 E-score.

With AAAAATCG, the binding signal stood at 0.389 ± 0.0127 E-score.

With AAAATCTT, the binding signal stood at 0.447 ± 0.0196 E-score.

In the case of ATTCGCAG, the binding signal worked out at 0.292 ± 0.0538 E-score.

For AAATTACC, the binding signal worked out at 0.252 ± 0.0504 E-score.

In the case of AGTAAATC, the binding signal was determined as 0.241 ± 0.0671 E-score.

In the case of ATCTGTGA, the binding signal was determined as 0.344 ± 0.0977 E-score.

Take ATTCTTCC: the binding signal was 0.221 ± 0.0993 E-score.

For ATTTAAAG, the binding signal amounted to 0.222 ± 0.0214 E-score.

Regarding AATTTAAA, the binding signal was found to be 0.226 ± 0.0725 E-score.

As for AACGTAAT, the binding signal worked out at 0.361 ± 0.0152 E-score.

On to ACCTGGAT, for which the binding signal was 0.224 ± 0.0187 E-score.

In the case of AATCGGCA, the binding signal was determined as 0.245 ± 0.0624 E-score.

Consider AAATCCTA, for which the binding signal was 0.417 ± 0.00908 E-score.

ATACTCCA: the binding signal was determined as 0.208 ± 0.0394 E-score.

Turning to AAAGTATC, the binding signal was determined as 0.243 ± 0.0118 E-score.

Consider ATTCGCGA, for which the binding signal was found to be 0.318 ± 0.058 E-score.

The record behind these values is publication PMC5836133, “The intracellular immune receptor Rx1 regulates the DNA-binding activity of a Golden2-like transcription factor”.
